Results on 24 sequences are retold here after the OligoGym collection.
Also: reference of the scale not given here.

The target in one assay is NOXA1. Kind of assay: pooled miR-30 sensor sort-seq; sequence = guide strand. Particulars: shRNA.
The sequence TTGTGTAGCACCTCCCAGGCTT had a sensor-assay potency score (higher = more potent) of -0.348.
In turn, TCTGTCTCTGCATCGAGGGGGC registered a sensor-assay potency score (higher = more potent) of -0.532.
For TCTGCAGCGACTCCTCCTCGGG, the sensor-assay potency score (higher = more potent) is -1.51.
In turn, TGGCATCATGGTTCGCTCCTGG returned a sensor-assay potency score (higher = more potent) of -0.558.
In the case of TCCTGGTAGGCAGTCGACGTGC, the sensor-assay potency score (higher = more potent) is -1.54.
In the case of ACATTGTGTAGCACCTCCCAGG, the sensor-assay potency score (higher = more potent) was -1.3.
TTGGTCCAGGGCTGAGTCCAGG displayed a sensor-assay potency score (higher = more potent) of -1.7.
TAACTGAGTTGCCCAAGCTGGG gave a sensor-assay potency score (higher = more potent) of -1.24.
With TTAGGGACCTGGCATCATGGTT, the sensor-assay potency score (higher = more potent) was -1.05.
As for TCACACAGGACGTCCACCGTGT, the sensor-assay potency score (higher = more potent) was 0.181.
TTGGGGAAGATGCCGATGCGGC: the sensor-assay potency score (higher = more potent) is -1.12.
TGGTAGGCAGTCGACGTGCAGC displayed a sensor-assay potency score (higher = more potent) of -1.86.

A further assay addresses NPBWR1. The description is as above. The settings on record: shRNA.
As to TTGATGGGCAGCACCAGCGTGA, the sensor-assay potency score (higher = more potent) is -0.969.
TTGTACTGGTCGATAGCCACGA: the sensor-assay potency score (higher = more potent) was -0.0597.
The same measure, in the same setting: next, TGTACTGGTCGATAGCCACGAT: -0.544.
With TTGGAGCAGCTCAGCGCCGGGT, the sensor-assay potency score (higher = more potent) is -1.46.
On to TGTTGTACTGGTCGATAGCCAC, for which the sensor-assay potency score (higher = more potent) is -0.835.
TTGGTGACGGTCTTCATGCGGG: the sensor-assay potency score (higher = more potent) was -0.52.
On to TGATGAAGTAGGAGATAGCGAT, for which the sensor-assay potency score (higher = more potent) was -0.908.
Same read-out and setting: next, TAGAGGACACAGATGGTGGACA: -0.757; TAGAGGAAGGGGTTGAGGCAGC: 0.0364.
AACTGGTACAGCCACCGCCAGC had a sensor-assay potency score (higher = more potent) of -1.89.
On to TCGATAGCCACGATGAGCTTGC, for which the sensor-assay potency score (higher = more potent) turned out to be 0.0042.
In the case of TCACCGCGTAGACAACTGGTAC, the sensor-assay potency score (higher = more potent) was -1.33.
